{"source": "PubChem BioAssay (EPA / NIEHS)", "note": "The source made the active and inactive calls. Rule for the calls: active = hit-call score of the fitted dose curve at least 0.9, where 1 is the maximum; inactive = score below 0.9."}
{"read-out": "Plasminogen activator inhibitor-1 (PAI1), SERPINE1 (gene 5054)", "test": "BSK_hDFCGF_PAI1: BioMAP Diversity Plus: hDFCGF Assay for Plasminogen activator inhibitor-1 (PAI1) Biomarker Activity (AID 2283066)", "conditions": "primary human foreskin fibroblasts; actives raise or lower the signal", "experimental": "BSK_hDFCGF is a cell-based, multiplexed-readout assay that uses foreskin fibroblast, a human skin primary cell, with measurements taken at 24 hours after chemical dosing in a 96-well plate.BSK_hDFCGF_PAI1 is an assay component measured in the BSK_hDFCGF assay. It measures PAI-1 antibody related to regulation of gene expression using ELISA technology.Data from the assay component BSK_hDFCGF_PAI1 was analyzed into 1 assay endpoint. This assay endpoint, BSK_hDFCGF_PAI1, was analyzed with bidirectional fitting relative to DMSO as the negative control and baseline of activity. Using a type of binding reporter, gain or loss-of-signal activity can be used to understand changes in the signaling as they relate to the gene SERPINE1. Furthermore, this assay endpoint can be referred to as a primary readout, because this assay has produced multiple assay endpoints where this one serves a signaling function. To generalize the intended target to other relatable targets, this assay endpoint is annotated to the cytokine intended target family, where the subfamily is plasmogen activator inhibitor.\nThe levels of cell surface (or secreted, indicated by the prefix \"s\") biomarker endpoints were measured by ELISA. Overt cytotoxicity to cells in confluent adherent cultures (all systems other than the BT system) was assessed by measuring total protein levels using sulforhodamine B (SRB) staining in parallel cultures at the time of biomarker measurements, indicated as SRB endpoints. For proliferation assays for adherent cell types, individual cell types are cultured at sub-confluence and relative cell numbers quantified by SRB staining at time points optimized for each system (48 h: 3C and CASM3C systems; 72 h: BT and HDF3CGF systems; 96 h: SAg system). SRB was performed by staining cells with 0.1% SRB after fixation with 10% TCA and reading wells at 560 nm.Viability and proliferation of PBMC (T cells) was quantified by Alamar Blue reduction for the SAg and BT systems. For PBMC viability (referred to as PBMC Cytotoxicity within the assay endpoint names), cells were plated (75,000/well in a 96-well plate) and then chemical samples added for 1 h before addition of activators, SEB and TSST-1 (20 ng/mL final concentration each). Cells were incubated for 90 h. Then, Alamar Blue (20 uL/well) (Invitrogen, Cat DAL1100) was added for 6 h, and the plates were read with a fluorescence microplate reader at 546/580 nm (excitation/emission). For PBMC proliferation, cells were plated and activated as above but incubated for only 16 h prior to addition of Alamar Blue. Plates were read after 6 h."}
{"compound": "COP(=O)(CCC(=O)NCO)OC", "outcome": "inactive"}
{"compound": "CCOP(=S)(OCC)SCSc1ccc(Cl)cc1", "outcome": "inactive"}
{"compound": "ClC(Cl)(Cl)c1ccccc1", "outcome": "inactive"}
{"compound": "COP(N)(=S)OC", "outcome": "inactive"}
{"compound": "O=C(O)C(Cl)Cl", "outcome": "inactive"}
{"compound": "c1nc[nH]n1", "outcome": "inactive"}
{"compound": "CCCCC(CC)COC(=O)c1c(Br)c(Br)c(Br)c(Br)c1C(=O)OCC(CC)CCCC", "note": "(stereo not given)", "outcome": "inactive"}
{"compound": "Nc1ccc(Cl)cc1", "outcome": "inactive"}
{"compound": "ClC(Cl)=C(c1ccc(Cl)cc1)c1ccccc1Cl", "AC50": "4.24 µM (active)"}
{"compound": "CCCN(CCC)c1c([N+](=O)[O-])cc(C(C)C)cc1[N+](=O)[O-]", "AC50": "20 µM (active)"}
{"compound": "Nc1ccc2ccccc2c1", "outcome": "inactive"}
{"compound": "C=CC(=O)OCC(CC)(COC(=O)C=C)COC(=O)C=C", "AC50": "1.08 µM (active)"}
{"compound": "CCOc1ccc(C(C)(C)COCc2cccc(Oc3ccccc3)c2)cc1", "outcome": "inactive"}
{"compound": "Cc1c([N+](=O)[O-])cc2c(c1[N+](=O)[O-])C(C)(C)CC2(C)C", "outcome": "inactive"}
{"compound": "Cc1ccc(N)cc1N", "outcome": "inactive"}
{"compound": "CCOP(=S)(OCC)SCS(=O)(=O)CC", "outcome": "inactive"}
{"compound": "Cc1cccc(N)c1", "outcome": "inactive"}
{"compound": "c1ccc2c(c1)sc1ccccc12", "outcome": "inactive"}
{"compound": "CCC(C)(C)c1ccc(O)cc1", "outcome": "inactive"}
{"compound": "CCOP(=S)(OCC)SCn1nnc2ccccc2c1=O", "outcome": "inactive"}
{"compound": "CCN(CC)c1ccccc1", "outcome": "inactive"}
{"compound": "CC(Cl)(Cl)C(=O)O", "outcome": "inactive"}
{"compound": "O=C(O)C(F)(F)C(F)(F)C(=O)O", "outcome": "inactive"}
{"compound": "CC(C)(C)OOC(C)(C)C", "outcome": "inactive"}
{"compound": "O=P(OCC(Br)CBr)(OCC(Br)CBr)OCC(Br)CBr", "note": "(stereo not given)", "outcome": "inactive"}
{"compound": "Cc1ccc2c(c1N)C(=O)c1ccccc1C2=O", "outcome": "inactive"}
{"compound": "O=C(O)C=CC(F)(C(F)(F)F)C(F)(F)F", "outcome": "inactive"}
{"compound": "O=S(=O)(F)C(F)(F)C(F)(F)C(F)(F)C(F)(F)C(F)(F)C(F)(F)C(F)(F)C(F)(F)F", "outcome": "inactive"}
{"compound": "O=c1ssc(Cl)c1Cl", "AC50": "4.05 µM (active)"}
{"compound": "O=[N+]([O-])c1ccc(Cl)c(Cl)c1", "outcome": "inactive"}
{"compound": "FC(F)(F)C(F)(C(F)(F)F)C(F)(F)C(F)(F)CC1CO1", "note": "(stereo not given)", "outcome": "inactive"}
{"compound": "N#Cc1c(-c2ccc(Cl)cc2)[nH]c(C(F)(F)F)c1Br", "AC50": "0.39 µM (active)"}
{"compound": "Nc1cc2c3c(c1)C(c1ccccc1)=N[C@@H](NC(=O)c1cccnc1)C(=O)N3CC2", "AC50": "0.523 µM (active)"}
{"compound": "COC(=O)C(F)(F)C(F)(F)OC(F)(C(F)(F)F)C(F)(F)OC(F)=C(F)F", "note": "(stereo not given)", "outcome": "inactive"}
{"compound": "CCCCOCCOP(=O)(OCCOCCCC)OCCOCCCC", "outcome": "inactive"}
{"compound": "O=P1(N(CCCl)CCCl)NCCCO1", "note": "(stereo not given)", "outcome": "inactive"}
{"compound": "O=C(O)C(F)(F)OC(F)(F)C(F)(F)OC(F)(F)C(=O)O", "outcome": "inactive"}
{"compound": "CCOC(=O)c1ccccc1C(=O)OCC", "outcome": "inactive"}
{"compound": "CC(Cc1ccc(OCC(=O)O)cc1)NCC(O)c1csc(C(F)(F)F)n1", "note": "(stereo not given)", "outcome": "inactive"}
{"compound": "COCCOCCO", "outcome": "inactive"}
